We go through five molecules from PubChem BioAssay.

Assay [1] in a line: Her2 expression decrease, cell viability multiplex – SKBR3 breast tumor cells, AlphaScreen, ATP viability, primary screen (AID 461;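 active means Her2 level under about 52% in both replicate screens, with viability over 70% of control, limit read from the data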;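 on Her2 level: lower value means less Her2 protein in the cells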;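 on viability: percent of carrier control wells set as 100% viability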). The note with it: SKBR3 Her2 protein level, 18-24 h, measured here: SKBR3 viability, ATP luminescence, at 10 µM.
Assay [2] has as its target Receptor tyrosine-protein kinase erbB-2 (Homo sapiens) (UniProt P04626). The description is as above. The settings on record: 18-24 h, at 10 µM, stronger effect = lower value.
A short description of assay [3]: reduced viability of SK-BR-3 breast cancer cells – cell-based, 24 h, human, pilot screen (AID 572;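 active means viability at or below 10% of carrier control in both of two separate runs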;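 further: compound exposure lasted between 18 and 24 h rather than exactly 24 h; 100% = carrier-treated control wells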). The note with it: SK-BR-3 viability, CellTiter-Glo luminescence, at 10 µM, stronger effect = lower value.
Assay [4] in a line: HUVEC growth inhibition – cell-based, human, primary screen (AID 575;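 active means viability at or below 30% in both replicate assays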;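 further: 100% = median of untreated cell wells with 0.1% DMSO on each plate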). The note with it: HUVEC proliferation, CellTiter-Glo luminescence, 72 h; at 10 µM; stronger effect = lower value.
Assay [5] in a line: H69AR cell proliferation blockers – human, duplicate replicates, primary screen (AID 580;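 active means viability at or under a set limit in both replicates, limit being median viability minus 3 SD, cut at about 48% in these data, passing the limit was not always enough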;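 further: 100% = mean luminescence of untreated wells and 0% = no signal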). The settings on record: H69AR lung tumor cells viability, ATP luminescence, 72 h; at 10 µM; stronger effect = lower value.
The nature of assay [6]: MRP1 drug-resistance reversers in H69AR cells – cell-based, doxorubicin co-treatment, pilot screen (AID 601;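 active means viability loss from added drug above about 55%, and viability with drug at most 40%, in both replicates, limit read from the data, passing the limit was not always enough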). The settings on record: CellTiter-Glo, 72 h, at 10 µM; for differential viability (reversal): stronger effect = higher value.
Assay [7] is described as follows: yeast transport mutant growth inhibition pilot in 384-well plates, post-Golgi transport modulator project (AID 636; in the data active means inhibition above about 31%). The settings on record: absorbance 615 nm, about 18 h, stronger effect = higher value.
A short description of assay [8]: growth suppression of yeast trafficking mutant, preliminary HTS, modulators of trafficking downstream of Golgi apparatus project, 1536-format plate, OD 615 nm (AID 637; in the data active means inhibition above about 30%). The settings on record: yeast transport mutant growth, absorbance 615 nm, 18 h; stronger effect = higher value.
Assay [9] in a line: S. cerevisiae growth inhibition in permissive medium (OD615), pilot counter-assay for S. cerevisiae lifespan shortening project, permissive growth control (AID 705;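 active means growth inhibition above 25% in both replicates, a cutoff set 3 SD above the mean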). The settings on record: OD615, 24 h, at 10 µM, stronger effect = higher value.
Assay [10] can be described thus: S. cerevisiae growth inhibition in restrictive medium, OD615, pilot screen, restrictive growth control, yeast lifespan reduction project (AID 706;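 active means growth inhibition above a set limit, 3 SD over mean compound inhibition, in both replicates, cut at about 43% in these data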;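 further: modified DeaD lifespan yeast strain shifted to restrictive glucose medium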). The settings on record: OD615, 48 h, at 10 µM, stronger effect = higher value.
Assay [11] can be described thus: doxorubicin toxicity protection in MRP-1 cells – H69AR cells, CellTiter-Glo, duplicate, MRP-1 activator project, pilot screen (AID 807).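 Further: compound pretreatment 18-22 h then 72 h combined with doxorubicin; 0% = doxorubicin alone and 100% = vehicle without doxorubicin.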 The note with it: H69AR viability with doxorubicin, CellTiter-Glo luminescence; at 10 µM; stronger effect = higher value.
A short description of assay [12]: viability of HCT116 without oncogenic beta-catenin – human colon tumor cells, pilot screen (AID 823;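 active means cell viability at or below a set limit in both duplicate runs, the limit being the all-compound median minus 4 SD, cut at about 23% in these data, passing the limit was not always enough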;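 further: 0% = wells killed by 20 µM Hyamine and 100% = untreated DMSO cell wells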). The settings on record: HCT116 beta-catenin knockout viability, CellTiter-Glo, 60 h; at 10 µM; stronger effect = lower value.
The nature of assay [13]: viability of PTEN-null HCT116 cells – cell-based, HCT116 clonal line, CellTiter-Glo, pilot screen (AID 824;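 active means viability at or below 27.92% in each of two runs, the all-compound median minus 4 SD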;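 further: 0% = 20 µM Hyamine control and 100% = vehicle cell control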). The settings on record: HCT116 PTEN-deleted viability, 60 h, at 10 µM, stronger effect = lower value.
The nature of assay [14]: RAM pathway blockade in budding yeast – dse1pr::URA3 reporter, 5-FOA selection, pilot screen (AID 869;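 active means inhibition over a set limit, the all-compound mean plus 3 SD, in both replicate runs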;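 further: 0% = DMSO wells with no growth and 100% = 10 µM 1-NA-PP1 with full growth; RAM network block rescues cells from 5-FOA so hits raise OD615 growth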). The note with it: S. cerevisiae dse1pr::URA3 5-FOA growth, OD615, 2 d; at 10 µM; stronger effect = higher value; strain carries analog-sensitive mutant Cbk1 kinase.
The nature of assay [15]: RAM signaling pathway blockade in yeast – S. cerevisiae, Pdr1DBD-CYC8 efflux-inhibited sensitized strain, primary screen (AID 1298;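 active means RAM network inhibition above 8.4% in each of two replicates, 3 SD over the compound average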;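 further: 0% = DMSO untreated cells without growth and 100% = 10 µM 1-NA-PP1 full growth; higher means more yeast growth rescued from 5-FOA killing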). The settings on record: S. cerevisiae cbk1-as DSE1-URA3 strain, 5-FOA growth OD615, 2 d; at 50 µM; stronger effect = higher value.
[16] abbreviates: H69AR cells + 2 uM doxorubicin, measured here: viability with 2 uM doxorubicin, stronger effect = lower value.
Where [17] appears, read: H69AR cells, compound alone cytotoxicity.

Each structure is given as a SMILES string. Inconclusive results are not listed. The source made the active and inactive calls.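 How the source made its calls, unless noted: active means viability increase at or above a cutoff of the median across tested compounds plus 3 SD (cut at about 8.5% in these data, passing the limit was not always enough); inconclusive means some gains above the cutoff, reason not given; inactive means the rest.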

Receptor tyrosine-protein kinase erbB-2 (Homo sapiens), sequence (P04626 whole entry, looked up): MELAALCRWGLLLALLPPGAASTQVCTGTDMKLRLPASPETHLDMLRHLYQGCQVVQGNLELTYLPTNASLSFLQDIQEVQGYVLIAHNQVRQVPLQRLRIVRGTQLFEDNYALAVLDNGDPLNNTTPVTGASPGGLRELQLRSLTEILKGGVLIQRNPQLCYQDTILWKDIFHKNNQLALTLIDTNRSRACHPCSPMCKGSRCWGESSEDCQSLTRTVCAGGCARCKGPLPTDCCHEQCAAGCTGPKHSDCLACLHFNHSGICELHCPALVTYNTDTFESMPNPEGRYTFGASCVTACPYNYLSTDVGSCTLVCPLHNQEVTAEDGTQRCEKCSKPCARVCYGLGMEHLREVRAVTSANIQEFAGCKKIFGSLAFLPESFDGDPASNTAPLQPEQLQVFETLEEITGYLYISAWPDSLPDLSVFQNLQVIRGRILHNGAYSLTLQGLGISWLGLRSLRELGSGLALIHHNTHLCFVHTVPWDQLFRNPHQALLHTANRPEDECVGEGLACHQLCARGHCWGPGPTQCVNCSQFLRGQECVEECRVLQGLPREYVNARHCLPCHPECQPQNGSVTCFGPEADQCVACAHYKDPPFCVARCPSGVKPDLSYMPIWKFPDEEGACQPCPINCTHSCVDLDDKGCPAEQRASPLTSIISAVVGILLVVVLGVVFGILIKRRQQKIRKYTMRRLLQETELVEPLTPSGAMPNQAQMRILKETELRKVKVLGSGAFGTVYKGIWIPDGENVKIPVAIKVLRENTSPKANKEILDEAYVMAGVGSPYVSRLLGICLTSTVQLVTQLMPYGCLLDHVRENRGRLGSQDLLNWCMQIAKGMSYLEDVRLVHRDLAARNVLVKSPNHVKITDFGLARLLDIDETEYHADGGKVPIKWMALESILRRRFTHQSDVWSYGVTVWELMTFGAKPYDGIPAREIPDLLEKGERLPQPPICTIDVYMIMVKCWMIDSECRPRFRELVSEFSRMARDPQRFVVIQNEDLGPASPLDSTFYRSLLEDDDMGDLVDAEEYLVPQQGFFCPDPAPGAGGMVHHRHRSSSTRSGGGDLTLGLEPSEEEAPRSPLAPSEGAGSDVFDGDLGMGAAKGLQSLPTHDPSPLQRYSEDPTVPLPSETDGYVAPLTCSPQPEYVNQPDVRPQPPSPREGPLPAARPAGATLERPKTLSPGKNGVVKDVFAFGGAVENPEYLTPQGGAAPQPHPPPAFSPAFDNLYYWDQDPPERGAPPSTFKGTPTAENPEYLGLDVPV

As for `COC(=O)CSc1nc2nc(C)cc(C)n2n1`, the viability in assay [1] is 99%; in assay [3] it was 99% (inactive); in assay [4] it was 88.8% (inactive); in assay [5], 99.7% (inactive); in assay [6] (setting [16]), 94.3%; in assay [6] (setting [17]), 99.7%. Also, the viability in assay [12] was 97.7% (inactive); in [13], 91.2% (inactive). Besides, the Her2 level in assay [2] was 96.5% (inactive). For the same molecule, the differential viability (reversal) in assay [6] (H69AR cells + 2 uM doxorubicin) is 5.46% (inactive). The inhibition in [7] was -3.73% (inactive); in assay [8] it was 3.17% (inactive); in assay [14] it was 2.01% (inactive). For the same molecule, the growth inhibition in [9] was -2.5% (inactive); in assay [10] it was 1.47% (inactive). Moreover, the viability increase in assay [11] was -0.51% (inactive). For the same molecule, in [15], the RAM network inhibition was 2.93% (inactive).

Regarding `CC(=O)NC(CCS(C)(=O)=O)C(=O)Nc1cc(C)on1` (stereo not given), the viability was 119% in assay [1]; 119% (inactive) in [3]; 105% (inactive) in [4]; 99.1% (inactive) in [5]; 92.1% in assay [6] (setting [16]); 99.1% in assay [6] (setting [17]). The viability in assay [12] was 104% (inactive); in assay [13] it was 95.7% (inactive). Moreover, in assay [2], the Her2 level is 106% (inactive). Further, the differential viability (reversal) in [6] (H69AR cells + 2 uM doxorubicin) was 7% (inactive). For the same molecule, the inhibition in assay [7] is -4.67% (inactive); in assay [8], 0% (inactive); in assay [14], 1.99% (inactive). Besides, the growth inhibition in assay [9] is -14.1% (inactive); in assay [10], -22.3% (inactive). In addition, the viability increase in assay [11] is 1% (inactive). Also, the RAM network inhibition in assay [15] was 0.32% (inactive).

On to `CCOc1ccc(N(CC(=O)NC2CCCCC2)S(=O)(=O)c2c(C)noc2C)cc1`, for which the viability in assay [1] was 79.5%; in assay [3], 79.5% (inactive); in [4] it was 87.3% (inactive); in [5] it was 74.3% (inactive); in assay [6] (setting [16]) it was 85.6%; in [6] (setting [17]), 74.3%. For the same molecule, the viability in assay [12] was 95.5% (inactive); in assay [13], 89% (inactive). Also, the Her2 level in [2] is 86.5% (inactive). For the same molecule, in [6] (H69AR cells + 2 uM doxorubicin), the differential viability (reversal) is -11.3% (inactive). For the same molecule, the inhibition in assay [7] is -2.31% (inactive); in assay [8] it was -12.8% (inactive); in assay [14], 3.15% (inactive). Further, the results for the growth inhibition in [9] and in [10] were -6.46% (inactive) and 0.415% (inactive), respectively. In addition, in assay [11], the viability increase is -1.54% (inactive). In addition, the RAM network inhibition in [15] is 1.06% (inactive).

As to `CCN(CC)C(=O)COC(=O)c1ccc(O)cc1`, the viability in assay [1] was 90.5%; in assay [3] it was 90.5% (inactive); in assay [4] it was 103% (inactive); in assay [5], 91.2% (inactive); in assay [6] (setting [16]) it was 96.7%; in [6] (setting [17]) it was 91.2%. Moreover, the viability in assay [12] is 95.6% (inactive); in assay [13] it was 101% (inactive). In assay [2], the Her2 level was 102% (inactive). In [6] (H69AR cells + 2 uM doxorubicin), the differential viability (reversal) was -5.45% (inactive). The values for the inhibition in assay [7], in assay [8] and in assay [14] were 1.73% (inactive), -5.97% (inactive) and 1.32% (inactive), respectively. The growth inhibition is -6.88% (inactive) in assay [9] and -17.4% (inactive) in assay [10]. The viability increase in [11] is 0.25% (inactive). Besides, the RAM network inhibition in assay [15] was -0.27% (inactive).

On to `COc1ccc(S(=O)(=O)NCC(c2cccnc2)N2CCN(C)CC2)cc1C` (stereo not given), for which the viability is 97% in [1]; 97% (inactive) in assay [3]; 80.9% (inactive) in assay [4]; 91% (inactive) in assay [5]; 93.5% in assay [6] (setting [16]); 91% in [6] (setting [17]). Also, the figures for the viability in [12] and in assay [13] were 97.8% (inactive) and 96.1% (inactive), respectively. Also, the Her2 level in [2] is 98.5% (inactive). Moreover, the differential viability (reversal) in assay [6] (H69AR cells + 2 uM doxorubicin) is -2.52% (inactive). Also, the inhibition in assay [7] was -0.64% (inactive); in [8], -2% (inactive); in [14] it was 2.23% (inactive). The values for the growth inhibition in assay [9] and in assay [10] were 1.16% (inactive) and -9.37% (inactive), respectively. In assay [11], the viability increase was -2.64% (inactive). In addition, the RAM network inhibition in [15] is 0.11% (inactive).
